Hits are enriched below; roughly 7.5% of the tested compounds scored in any of these assays.
Rab9 prom act: qHTS Assay for Rab9 Promoter Activators | Huh7 Rab9 promoter-luciferase reporter, luminescence, 24 h | Potency, µM (doses to about 9.22 µM), most hits filed as activators | AID 485297, 2010 | actives 2.8% (n = 320,000); further: nearly all actives have a fitted effect of over 60% in size
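Huh7 cells stably carrying Rab9 promoter–luciferase reporter, plated 1500 cells/well, compound added after 2 h and incubated 24 h at 37 °C; luciferase luminescence then read after 10 min with detection reagent.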
ELG1 genotox: qHTS screen for small molecules that induce genotoxicity in human embryonic kidney (HEK293T) cells expressing luciferase-tagged ELG1; HEK293T ELG1-luciferase reporter, luminescence, 16 h; actives 1.3% (n = 330,000); Potency, µM (top dose mostly 46 µM), most hits filed as activators; further: nearly all actives have a fitted effect of over 60% in size
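HEK293T cells expressing luciferase-tagged ELG1 were treated with compound or DMSO for 16 hr at 37°C. Luciferase activity was then read after 30 min with ONE-Glo at room temperature; rising signal flags genetic stress.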
SMN2 splice enh: qHTS Assay for Enhancers of SMN2 Splice Variant Expression | HEK293 SMN2-luciferase splicing reporter, luminescence, 30-36 h | Potency, µM (series often up to 46.1 µM), most hits filed as activators | actives 2.8% (n = 210,000) | AID 1458, 2008; further: nearly all actives have a fitted effect of over 55% in size
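HEK293 cells carry an SMN2 […]–luciferase reporter in which exon 7 inclusion puts luciferase in frame. Cells were plated 10-12 h before compound addition, then incubated 30-36 h at 37C. ONE-Glo luminescence was read; sodium butyrate at 4.5 mM final served as control.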
NPC1 prom act: qHTS Assay for NPC1 Promoter Activators; Huh7 NPC1 promoter luciferase reporter, 24 h; Potency, µM (series often up to 9.22 µM), usual class: activators; actives 2.4% (n = 320,000); further: nearly all actives have a fitted effect of over 60% in size
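Readout is luciferase luminescence, reflecting NPC1 promoter activation in stably transfected Huh7 cells after 24 h compound exposure at 37 °C in reduced-serum medium with 10% FBS.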
Luc counter: Counterscreen for Luciferase (Kinase-Glo TM) Inhibition; actives 0.28% (n = 200,000); Potency, µM (top dose mostly 38.3 µM), hits mostly inhibitors; Kinase-Glo luciferase, ATP luminescence, 8 min; Luciferin 4-monooxygenase (Photuris pensylvanica), Q27757; AID 1379, 2008; further: nearly all actives have a fitted effect of over 60% in size
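Inhibition of Kinase-Glo luciferase light generation was assessed at 10 uM ATP in pH 7.2 imidazole buffer, with luminescence measured after eight minutes at ambient temperature.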
FLuc modulator: qHTS profiling assay for firefly luciferase inhibitor/activator using purifed enzyme and Km concentrations of substrates (counterscreen for miR-21 project). Luciferin 4-monooxygenase (Photinus pyralis), P08659. purified FLuc, Km substrates, luminescence inhibition. Potency, µM (top dose mostly 57.5 µM), usual class: inhibitors. actives 6.9% (n = 360,000); further: nearly all actives have a fitted effect of over 55% in size
Target sequence (P08659 whole entry, looked up): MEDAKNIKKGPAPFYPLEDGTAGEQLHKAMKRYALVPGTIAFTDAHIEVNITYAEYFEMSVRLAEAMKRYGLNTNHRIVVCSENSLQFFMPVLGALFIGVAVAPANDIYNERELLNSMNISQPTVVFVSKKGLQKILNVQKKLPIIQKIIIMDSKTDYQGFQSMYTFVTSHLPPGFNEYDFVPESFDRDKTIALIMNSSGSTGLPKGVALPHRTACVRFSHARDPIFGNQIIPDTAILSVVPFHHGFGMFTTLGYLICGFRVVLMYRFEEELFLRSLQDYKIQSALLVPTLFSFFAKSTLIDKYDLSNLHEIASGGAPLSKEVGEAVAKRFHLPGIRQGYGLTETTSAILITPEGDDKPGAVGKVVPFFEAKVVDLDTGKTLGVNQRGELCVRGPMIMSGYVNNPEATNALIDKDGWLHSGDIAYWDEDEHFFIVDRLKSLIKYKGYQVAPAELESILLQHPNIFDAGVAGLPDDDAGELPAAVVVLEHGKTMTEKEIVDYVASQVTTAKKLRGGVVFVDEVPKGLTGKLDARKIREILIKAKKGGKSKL
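Biochemical qHTS of compounds, final roughly 60 µM downward over six points, against 10 nM purified firefly luciferase using Km concentrations of substrates (10 uM D-luciferin, 10 uM ATP) in Tris acetate pH 7.5 buffer; luminescence output.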
Hits are given with their value; . = inactive; ? = inconclusive; / = no result given. The call rests on the fitted dose curve; in most records, active means well fitted curve in the direction sought with a large enough effect; inconclusive means small, poorly fitted or top-dose-only effect, or another doubt; inactive means no such curve, though single readings can be large; an effect the other way counts as inactive or inconclusive.

SMILES	Rab9 prom act	ELG1 genotox	SMN2 splice enh	NPC1 prom act	Luc counter	FLuc modulator
Cc1cc(=O)n(CC(=O)NC(C)c2ccccc2)c2c1c(C)nn2C (stereo unspecified)	/	/	/	/	/	.
CC(C)(C)c1ccc(C(=O)NCCC(=O)Nc2cc(Cl)ccc2N2CCOCC2)cc1	.	.	/	.	/	21.3µM
CCCC(=O)Nc1nc(-c2ccc3c(c2)OCCO3)cs1	3.16µM	2.59µM	8.91µM	1.78µM	.	6.01µM
CC(C)c1cc(C(=O)NCCc2ccccc2)no1	2.2µM	?	/	3.2µM	.	17µM
O=C(CCCC(=O)OCC(F)(F)C(F)F)Nc1ccccc1F	.	.	.	.	.	.
Cc1ccccc1CSc1ccc(-c2cccs2)nn1	/	/	/	/	/	7.6µM
COc1ccc(C(=O)Nc2nnc(SCc3cc(=O)c4cccc(F)c4[nH]3)s2)cc1	/	/	/	/	/	21µM
CCN(CC)C(=O)CSc1nnc2sc3ccccc3n12	.	.	.	.	.	.
CCN(CC)c1ccc(NC(=O)c2ccccc2OCC(=O)OC)cc1	.	.	.	.	.	21.3µM
Cc1ccc(-c2c3c(=O)n(C)c(=O)n(C)c3c3c(C)nc4ccccc4n23)cc1	/	/	.	/	/	.
Cn1cccc1-c1nc2ccccc2[nH]1	.	?	/	?	/	17µM
Oc1ccc(O)c(/C(=N/Nc2ccccc2)c2ccccc2)c1	.	.	/	.	/	.
C=C1SC(=Nc2ccccc2Cl)N(C(=O)c2sc3ccccc3c2Cl)C12CCCCC2	.	.	/	.	/	21µM
O=c1c(Br)c(N2CCCCC2)cnn1-c1ccccc1	2µM	?	/	3.55µM	.	15.1µM
COc1ccc(CN(C)C(=O)CSc2nnc(C3CC3)n2C2CC2)cc1	.	.	/	.	/	.
CC(=Nc1ccccc1)C1=C(O)COC1=O	.	.	.	.	.	.
CC(=O)Nc1cccc(/C(C)=N/NC(=O)c2ccc(Cl)cc2Cl)c1	.	.	.	.	.	19µM
CC(C)(C)OC(=O)COc1ccc(/C=N/NC(=O)CN2CCCCC2)cc1	1.12µM	?	/	1.58µM	/	.
O=C(N/N=C/c1ccc(OC(F)F)cc1)C1=COCCO1	2µM	?	11µM	3.2µM	.	8.5µM
CC(=O)c1ccc(S(=O)(=O)Nc2ccc(-c3ccc(N4CCCCC4)nn3)cc2)cc1	/	/	/	/	/	8.5µM
Cc1cc(C)c(C)c(S(=O)(=O)N2CCN(C(=O)c3ccccc3OCc3c(C)noc3C)CC2)c1C	.	.	/	.	/	.
CN(C)/C=N/c1cnc(C(=O)c2ccc(Cl)cc2)n1C	1.78µM	6.31µM	11.2µM	1.78µM	.	10.7µM
COc1ccc(CNC(=S)Nc2ccccc2F)cc1	.	.	/	.	/	.
O=C(O)c1ccc(-n2cccc2/C=N\NC(=O)c2cc3cc(Br)ccc3o2)cc1	.	.	/	.	/	15.1µM
Cc1ccc(CSc2nnc(-c3ccc4c(c3)OCO4)o2)cc1	.	.	.	.	.	?
SMILES	Rab9 prom act	ELG1 genotox	SMN2 splice enh	NPC1 prom act	Luc counter	FLuc modulator
Cc1cccc(OCCN2C(=O)C(=O)c3cccc(C)c32)c1	.	.	.	.	.	.
CCOC(=O)N1CCc2c(sc(NCc3cccs3)c2C(=O)Nc2ccc(OC)cc2OC)C1	/	/	/	/	/	13.5µM
COc1ccc(-n2c(SCc3ccccc3)nc3c([nH]c4ccccc43)c2=O)cc1	/	/	/	/	/	.
O=C(Nc1nc2c(s1)CCCC2)C1CCCN1C(=O)c1cccs1 (stereo unspecified)	.	.	.	.	.	.
Cc1cc(=O)n2cc(-c3ccccc3)nc2[nH]1	.	.	/	.	.	12µM
CC(NC(=O)c1ccco1)c1nc(-c2ccc(C(C)(C)C)cc2)no1 (stereo unspecified)	.	.	/	.	/	16.9µM
CCOC(=O)c1ccc(NC(=O)CCc2c(C)nc3nc[nH]n3c2=O)cc1	/	/	.	/	/	26.9µM
Cc1ccc(C(c2sc3nc(-c4ccco4)nn3c2O)N2CCC3(CC2)OCCO3)cc1 (stereo unspecified)	/	/	/	/	/	.
COC(=O)c1ccc2nc(C)cc(Nc3cccc(Cl)c3C)c2c1	/	/	.	/	/	.
O=C(/C=C/c1ccc(OCc2cccc(Cl)c2)cc1)N1CCOCC1	.	.	.	.	.	?
O=c1n(Cc2ccc([N+](=O)[O-])cc2)c2ccccc2c2nc(-c3ccccc3)nn12	/	/	/	/	/	.
Cc1nn(-c2ccccc2)c(Cl)c1/C=N/Nc1nc2ccccc2n1C	?	.	11.2µM	3.55µM	.	2.39µM
Cc1cccc(C)c1NC(=O)Cn1c(=O)n(Cc2ccco2)c(=O)c2ccc(C(=O)NC3CCCC3)cc21	/	/	.	/	/	.
Cc1ccc(N=C/C(C(=O)C(F)(F)F)=C(\O)c2ccco2)cc1Cl	.	?	/	.	/	9.5µM
COc1ccc(CCN2C(=O)CSC2=Nc2ccc(C(C)C)cc2)cc1OC	.	.	/	.	/	.
Cc1nn(C)c(C)c1C(C)NC(=O)c1cc(COc2ccc(F)c(F)c2)on1 (stereo unspecified)	?	.	/	?	/	21µM
O=C(Oc1ccc2ccc(=O)oc2c1)c1ccccc1	.	.	/	.	/	?
O=C(O)c1cccc(NC(=O)c2cccc(S(=O)(=O)N3CCc4ccccc43)c2)c1	.	.	/	.	/	21.3µM
